This is an account of results in PubChem BioAssay AID1851 (National Center for Advancing Translational Sciences (NCATS), 2009).

Values joined by “and” are separate entries in the source; they are usually repeats but may differ in a detail not shown here. Identical values can stand only once. The campaign covered roughly 16,000 compounds. About 5,700 (36%) were called active. Another 24% or so got no clear call; they are omitted. The list shows a part of the results. Values without a mark were called inactive. Calls follow the shape of the dose curve; as a rule, active = well fitted curve in the direction sought with a large enough effect; inconclusive = small, poorly fitted or top-dose-only effect, or effect the other way; inactive = no such curve, though single readings can be large or run the other way.
% is scaled to controls: 0 for no effect and ±100 for the full control effect.

The target of this experiment is Cytochrome P450 1A2 (Homo sapiens) (UniProt P05177). In words: Cytochrome panel assay with activity outcomes. The note with it: recombinant CYP, pro-luciferin dealkylation, luminescence, p450-cyp1a2; series mostly up to 57.1 µM.
Sequence of Cytochrome P450 1A2 (Homo sapiens) (P05177 whole entry, looked up): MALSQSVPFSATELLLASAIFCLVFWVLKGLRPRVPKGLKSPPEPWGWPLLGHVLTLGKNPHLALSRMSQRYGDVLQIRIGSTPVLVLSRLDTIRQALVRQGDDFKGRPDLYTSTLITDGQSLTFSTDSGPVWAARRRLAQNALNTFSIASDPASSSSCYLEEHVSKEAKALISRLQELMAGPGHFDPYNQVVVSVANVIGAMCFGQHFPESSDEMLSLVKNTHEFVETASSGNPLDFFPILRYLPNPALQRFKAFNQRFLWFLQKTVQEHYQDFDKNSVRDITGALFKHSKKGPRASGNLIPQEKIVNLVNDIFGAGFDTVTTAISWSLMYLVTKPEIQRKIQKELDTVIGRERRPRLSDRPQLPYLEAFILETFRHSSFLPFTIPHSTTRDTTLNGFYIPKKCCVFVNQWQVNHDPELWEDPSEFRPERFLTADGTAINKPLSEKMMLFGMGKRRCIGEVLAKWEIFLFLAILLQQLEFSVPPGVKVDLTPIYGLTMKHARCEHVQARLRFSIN
Regarding `CN(C)[C@H]1C(=O)C(C(=O)NCN2CCCC2)=C(O)[C@]2(O)C(=O)C3=C(O)c4c(O)cccc4[C@](C)(O)[C@H]3C[C@H]12`, the activity, negative = inhibition is -17.5% [at 11.4 µM].

Take `Nc1ccn([C@H]2O[C@@H](COP(=O)(O)O)[C@@H](O)[C@H]2O)c(=O)n1`: the activity, negative = inhibition is -23.3% [at 11.4 µM].

With `c1ccc2c(CC3NCCN3)cccc2c1`, the activity, negative = inhibition was -7.37% [at 11.4 µM].

In the case of `COc1ccccc1N1CCN(CCN2C(=O)CC3(CCCC3)CC2=O)CC1`, the AC50 (as a rule, the concentration at which the activity in the assay is half-maximal) is “inactive”.

For the compound `CN1CCN(c2ncc3nc(-c4ccc(F)cc4)c(=O)n(C4CC4)c3n2)CC1`, the half-maximal activity concentration (AC50) is 12.6 µM (active).

As to `CC(C)=CCC/C(C)=C/CO/N=C1/C[C@@H](O)[C@@H](O)[C@@H]2[C@@H]3C(=O)N(C[C@@H]4CCCO4)C(=O)[C@H]3CC[C@@H]12`, the activity, negative = inhibition is -6.43% [at 11.4 µM].

Consider `Cc1cnc(CNc2ncncc2-c2c(C)noc2C)cn1`, for which the AC50 entry was “inactive”.

On to `C=C1CCO[C@@]2([C@H](O)[C@@](C)(O)CO)NC(=O)[C@]1(O)NC2=O`, for which the activity, negative = inhibition was -3.99% [at 2.29 µM].

As for `COc1ccc(S(=O)(=O)NCCC(=O)NC(C)c2ccccc2)cc1` (stereo not given), the AC50 entry is “inactive”.

Regarding `Oc1cc(CN2COc3ccccc32)c(O)cc1CNC1CCCCC1`, the activity, negative = inhibition was -14.2% [at 11.4 µM].

For the compound `CC1(C)[C@@H]2CC[C@@](C)(C2)[C@H]1OC(=O)c1ccccc1C(=O)O`, the activity, negative = inhibition was 2.82% [at 11.4 µM].

For `O=C(NCCN1CCCCC1)c1ccc(I)cc1`, the concentration at half-maximal activity (AC50) is 25.1 µM (active).

Turning to `O=C(N/N=C/c1cccc([N+](=O)[O-])c1)c1cc2c(ccc3ccccc32)o1`, the AC50 is 0.355 µM (active).

Take `CCOc1ccccc1Nc1ccc(N)cc1S(=O)(=O)O`: the activity, negative = inhibition is -12.6% [at 2.29 µM].

Consider `CN1CCN(c2ncc3nc(-c4cc(F)cc(F)c4)c(=O)n(C4CC4)c3n2)CC1`, for which the AC50 was 15.8 µM (active).

Consider `CCN1C(=O)[C@H]2[C@H]3[C@H](O)[C@H](O)C/C(=N/OCC[C@H]4C=C[C@H](OC(C)=O)[C@@H](COC(C)=O)O4)[C@@H]3CC[C@@H]2C1=O`, for which the activity, negative = inhibition was -1.02% [at 11.4 µM].

With `CCc1ncc(CO)n1Cc1cccc2ccccc12`, the activity, negative = inhibition is -6.53% [at 11.4 µM].

Take `Cc1cc(C(=O)c2cnc(/N=C/N(C)C)s2)cc(C)c1O`: the AC50 was 12.6 µM (active).

As for `O=C(N/N=C/c1ccc(O)cc1)c1csc2ccccc12`, the AC50 is 11.2 µM (active).

As to `CCOCCCn1cnc2c(c1=O)c1nc3ccccc3nc1n2-c1ccccc1`, the half-maximal activity concentration (AC50) is 4.47 µM (active).

Turning to `CC(C)NC[C@@H](O)COc1ccc(COCCOC(C)C)cc1`, the AC50 entry was “inactive”.

Turning to `O=[N+]([O-])c1cc(/C=N/O)ccc1SCc1ccccc1`, the AC50 is 0.891 µM (active).

Take `O=C(O)CCSCc1ccccc1`: the activity, negative = inhibition is -20.7% [at 11.4 µM].

Take `C[n+]1ccc(/C=C/c2ccc(Br)cc2)cc1`: the AC50 result is “inactive”.

Regarding `CN(CCCNC(=O)c1cccn2c(=O)c3ccccc3nc12)Cc1ccccc1`, the AC50 was 14.1 µM (active).

Take `CC(C)C[C@H]1C(=O)N2CCC[C@@H]2[C@]2(O)O[C@](NC(=O)[C@H]3C=C4c5cccc6[nH]c(Br)c(c56)C[C@H]4N(C)C3)(C(C)C)C(=O)N12`: the AC50 entry is “inactive”.

As to `NC(=O)N1c2ccccc2C=Cc2ccccc21`, the AC50 entry is “inactive”.

As for `Cc1ccccc1C(=O)Nc1ccc(C(=O)NNC(=O)CCCOc2ccc(Cl)cc2Cl)cc1`, the AC50 entry is “inactive”.

On to `C=CC[N+]1(CC#CCOC(c2ccccc2)c2ccccc2)CCOCC1`, for which the AC50 entry is “inactive”.

On to `O=c1onc(-c2cccs2)n1Cc1ccccc1`, for which the half-maximal activity concentration (AC50) was 2.24 µM (active).

`O=S(=O)(NCc1cc(-c2ccccc2Cl)no1)c1ccccc1`: the concentration at half-maximal activity (AC50) was 7.08 µM (active).

Regarding `CCc1c2c(nc3c(C(C)C)cccc13)-c1cccc(=O)n1C2`, the half-maximal activity concentration (AC50) is 0.398 µM (active).

Consider `CNc1ccnc(-c2ccccc2CN(C)C)n1`, for which the half-maximal activity concentration (AC50) was 12.6 µM (active).

Regarding `Cn1cc(/C=N/n2cnc3sc4c(c3c2=O)CCCC4)c2ccccc21`, the concentration at half-maximal activity (AC50) was 14.1 µM (active).

In the case of `CC(=O)O[C@@H](C)C[N+](C)(C)C`, the AC50 entry was “inactive”.

As for `CC(C)CC(=O)Nc1ccccc1-c1nnn(CC(=O)N2CCc3ccccc3C2)n1`, the AC50 result is “inactive”.

In the case of `Nc1nc(Cl)nc2c1ncn2[C@@H]1O[C@@H](CO)[C@@H](O)[C@H]1O`, the AC50 entry was “inactive”.

On to `COc1ccc(NC(=O)CSC2=NC(=O)CC(C)=N2)cc1`, for which the AC50 entry was “inactive”.

In the case of `N#Cc1cccc(-c2nc(N3CCNCC3)c3ccccc3n2)c1`, the concentration at half-maximal activity (AC50) was 2.51 µM (active).

In the case of `O=C(Nc1ccccc1)N1CCCC2(CCN(C(=O)c3ccco3)CC2)C1`, the half-maximal activity concentration (AC50) is 20 µM (active).

For the compound `Cc1ccc(C(=O)/C=C/c2c[nH]c3ccccc23)cc1`, the AC50 was 5.62 µM (active).

With `O=C(/C=C/c1ccc(Cl)cc1)NCCN1CCOCC1`, the AC50 entry was “inactive”.

For the compound `CN1CCN(c2ccnc(-c3cccc(NS(C)(=O)=O)c3)n2)CC1`, the AC50 was 12.6 µM (active).

`Cc1ccc(OCC(O)CNC(=O)c2ccccc2C(=O)O)cc1` (stereo not given): the AC50 is 14.1 µM (active).

Turning to `Cc1cc(C)c(-c2cc([C@H](C)O/N=C\[C@@H](C)[C@H](OCc3ccccc3)C(C)C)on2)c(C)c1`, the activity, negative = inhibition is 5.92% [at 11.4 µM].

For the compound `CN1CCN(c2nc3cc(C(F)(F)F)ccc3n3cccc23)CC1`, the AC50 is 200 nM (active) and 39.8 nM (active).

As to `COc1ncc2nc(C)c(=O)n(-c3ccccc3)c2n1`, the AC50 was 5.01 µM (active).

`C/C(=C/C(=O)NCc1ccccc1)C(=O)O`: the AC50 entry is “inactive”.

On to `CC(=O)NCCNc1nc(-c2ccc(C(=O)N(C)C)cc2)nc2ccccc12`, for which the AC50 result was “inactive”.

With `CC(C)(C)n1nc(-c2ccc(Cl)cc2)c2c(N)ncnc21`, the AC50 was 1 µM (active).

On to `CCC(=O)N1CCN(c2ccc(NC(=O)c3cccs3)cc2)CC1`, for which the AC50 entry was “inactive”.

As to `COc1ccc(C(=O)OC(C)CN2CCN(C)CC2)cc1OC` (stereo not given), the AC50 entry is “inactive”.

Regarding `COc1ccc(OC)c(-c2cc(C(=O)O)c3cc4ccccc4cc3n2)c1`, the activity, negative = inhibition is -21.4% [at 2.29 µM].

In the case of `CSc1nc(N)nc(-c2cccs2)c1C#N`, the AC50 was 2 µM (active).

For the compound `C[N+](C)(C)c1cc2c(nn1)Nc1ccccc1S2`, the AC50 was 2 µM (active).

As to `Cn1c(=O)c2c(nc(N/N=C\c3ccccc3C(=O)O)n2C)n(C)c1=O`, the activity, negative = inhibition is 5.78% [at 11.4 µM].

For `COc1ccc(-n2c(=O)c(-c3cccs3)nc3cnc(Nc4cccc(OC)c4)nc32)cc1`, the AC50 result was “inactive”.

Consider `Nc1ccc(S(=O)(=O)Nc2ncccn2)cc1`, for which the activity, negative = inhibition is -0.15% [at 25.6 µM].

On to `O=C1C(Cl)=C(Sc2nnc3c4ccccc4c4ccccc4c3n2)C(=O)c2ccccc21`, for which the concentration at half-maximal activity (AC50) was 0.398 µM (active).

Regarding `CN1CCN(CCCN2c3ccccc3Sc3ccc(Cl)cc32)CC1`, the concentration at half-maximal activity (AC50) is 1 µM (active) and 2.51 µM (active).

Turning to `Cc1ccccc1-c1nccc(-n2ccnc2)n1`, the AC50 was 0.0794 µM (active).

For `N[C@@H](Cn1ccc(=O)n(Cc2ccccc2C(=O)O)c1=O)C(=O)O`, the AC50 result was “inactive”.

On to `O=C(Nc1cccc2nsnc12)c1ccc(-c2cccc(Cl)c2)o1`, for which the AC50 was 2 µM (active).

Turning to `COc1ccc(NC(=O)N2CCCC3(CCNCC3)C2)cc1`, the AC50 result was “inactive”.

For `FC(F)(F)c1ccc(N2CCN(c3cc(-c4ccccc4)nc4ncnn34)CC2)nc1`, the AC50 was 10 µM (active).

Regarding `Cc1cc(C(=O)NNCc2ccccc2)no1`, the AC50 was 12.6 µM (active).

In the case of `COCCn1c(=O)c(-c2cn(C)c3ccccc23)nc2cncnc21`, the concentration at half-maximal activity (AC50) was 0.398 µM (active).

As to `Cc1cccc(NC(=O)Cn2c(=O)oc3ccccc32)c1`, the concentration at half-maximal activity (AC50) was 15.8 µM (active).

Turning to `O=C(Cc1ncc(C(F)(F)F)cc1Cl)Nc1cccc(Br)c1`, the half-maximal activity concentration (AC50) is 17.8 µM (active).

As for `COc1ccc([N+](=O)[O-])cc1NC(=O)CC(C)c1ccccc1` (stereo not given), the AC50 was 5.01 µM (active).

With `COC(=O)COc1ccc(/C=C2/SC(=O)N(CC(=O)N3CCCC3)C2=O)cc1Br`, the AC50 result was “inactive”.

`O=C(O)C1=C/C(=C(/c2ccccc2)c2cc(C(=O)O)c(O)c3ccccc23)c2ccccc2C1=O`: the activity, negative = inhibition is -21.5% [at 11.4 µM] and -13.1% [at 11.4 µM].

As for `Cc1cc(C)cc(C(=O)N(NC(=O)Nc2ccc(Cl)cc2)C(C)(C)C)c1`, the AC50 result is “inactive”.

Consider `Cc1noc(C)c1-c1nccc(N(C)Cc2ccco2)n1`, for which the AC50 is 2 µM (active).

Take `O=C(c1ccncc1)N1CCC2(CCN(Cc3ccccc3)CC2)CC1`: the AC50 result is “inactive”.

Consider `OC1CC2CC[C@H](C1)N2CCCN1c2ccccc2Sc2ccc(Cl)cc21` (stereo not given in full), for which the activity, negative = inhibition is -12.5% [at 11.4 µM].

In the case of `COc1ccc(C(=O)NCc2ccc(-c3nc4ccccc4s3)cc2)cc1`, the AC50 was 3.16 µM (active).

Regarding `Cc1[nH]n(C(C)(C)C)c(=O)c1Sc1ccc(Cl)cc1`, the AC50 entry was “inactive”.

On to `O=C(O)C1(Nc2ccc(Cl)cc2)CCCC1`, for which the activity, negative = inhibition was -2.69% [at 11.4 µM].

Regarding `c1cc(CSSCc2ccncc2)ccn1`, the AC50 was 2 µM (active).

As for `CC(N)=NCc1cccc(CN)c1`, the AC50 result is “inactive”.

Consider `CC(C)(C)NS(=O)(=O)c1ccc(NC(=O)C(Sc2ccccc2)c2ccccc2)cc1` (stereo not given), for which the AC50 entry was “inactive”.

Regarding `CCS(=O)(=O)N1CCC(C(=O)NCc2ccc(F)cc2Cl)CC1`, the AC50 result is “inactive”.

As to `COc1ccc(CNC(=O)Nc2cccs2)cc1OC`, the half-maximal activity concentration (AC50) was 12.6 µM (active).

As to `CC(=O)c1cc(NC(=O)c2ccccc2)c(=O)oc1/C=C/N(C)C`, the half-maximal activity concentration (AC50) was 12.6 µM (active).

For the compound `COCCNc1ccnc(-c2ccccc2C)n1`, the AC50 was 12.6 µM (active).

Consider `C/C(=N\NC(=O)c1cccc(F)c1)c1ccc(Br)s1`, for which the concentration at half-maximal activity (AC50) is 0.631 µM (active).

As for `CCNc1ncc2nc(-c3ccccc3)c(=O)n(C3CC3)c2n1`, the AC50 was 2.51 µM (active).

As for `O=c1c(CCc2ccccc2)nc2cncnc2n1Cc1ccc(F)cc1`, the half-maximal activity concentration (AC50) was 10 µM (active).

In the case of `CC(C)[C@H](NC(=O)OC(C)(C)C)[C@@H](O)CC(=O)C(C)(C)C`, the activity, negative = inhibition is 0.674% [at 11.4 µM].
